Source: PubChem (several laboratories)
Rows were chosen to be rich in hits. Some 3.1% of all compounds tested hit in one or more screens of this group.
EWS-Fli inh – blocks EWS/Fli oncoprotein-driven transcription; A673 NR0B1-luciferase reporter, viability-normalised; inhibition, % at 12.6 µM; hit rate 0.67% among 350,000;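 active = mean inhibition of at least 50% after viability correction, with every replicate also passing that limit; inconclusive = mean reaches 50% but only one of two replicates passes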;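 also: firefly luciferase signal divided by Alamar Blue viability fluorescence both relative to DMSO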
PAX8 inh HTS – lowers PAX8-driven luciferase in RMG-I cells. RMG-I TPO-luciferase reporter, SteadyGlo, 24 h. inhibition, % at 12.6 µM. hit rate 1.2% among 360,000;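 active = mean replicate inhibition at least 60% with every replicate also reaching 60%; inconclusive = only one of the two criteria is met; inactive = mean below 60% and not all replicates reaching 60%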;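 also: luciferase light reporting Pax8 driven TPO promoter activity; plate controls were median of neutral control wells for no effect and mitoxantrone controls for full effect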
TROY NFkB inh – inhibitors of TROY-dependent NF-kB signaling; hit rate 0.98% among 360,000; Q293 LMP1-TROYcd NF-kB luciferase reporter, 4 h; inhibition, % at 10 µM;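 active = compounds whose plate-normalised and pattern-corrected inhibition of the luciferase reporter signal at the single screening dose is 50% or more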
EBV LMP1 NFkB – reduces LMP1-driven NF-kappaB luciferase signal; LMP1-induced NF-kappaB luciferase reporter cells, luminescence; inhibition, % at 12.5 µM; hit rate 0.69% among 350,000; AID 504558; in the data active = inhibition above about 41%; inconclusive = no clear call, values can overlap the other calls;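 also: 0% = neutral control wells and 100% = reference inhibitor control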
TWEAK Fn14 block – TWEAK-Fn14 signaling inhibition. TWEAK-stimulated Fn14 reporter cells, luciferase luminescence, 8 h. hit rate 2% among 360,000. inhibition, % at 10 µM; in the data active = inhibition above about 50%
LGR2 inh – blocks bursicon-induced cAMP signaling via Drosophila LGR2 | HEK293 LGR2, CRE-luciferase, bursicon-stimulated, 4 h | inhibition, % at 9.99 µM | AID 720647 | hit rate 0.35% among 380,000;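 active = drop in luminescence signal, shown as inhibition above about 50% in the replicate tests, limit read from the data, passing the limit was not always enough; inconclusive = probably only some replicates passing the limit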;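 also: agonist challenge used bursicon conditioned medium at about half maximal strength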
* marks the source's active call; other numbers are inactive results; ? = inconclusive; / = no result given.

SMILES	EWS-Fli inh	PAX8 inh HTS	TROY NFkB inh	EBV LMP1 NFkB	TWEAK Fn14 block	LGR2 inh
CC(=O)NC(NC(=S)Nc1ccc(S(N)(=O)=O)cc1)C(Cl)(Cl)Cl (stereo not drawn)	2.8	-3.7	5.0	-5.5	-13.3	-7.5
CC1(C)Cc2nc3oc4c(=O)n(CC(=O)Nc5ccccc5)cnc4c3cc2CO1	-25.0	-5.9	-18.8	-7.1	-2.9	-8.9
CCc1cnc(N2[C@H](C#N)[C@H](c3ccc(C4=CCCC4)cc3)[C@H]2CO)s1	11.7	10.0	/	/	/	-1.9
COc1cc2c(cc1OC)C(c1ccc(-c3cc(Cl)ccc3Cl)o1)=NCC2	/	/	7.5	16.4	35.5	/
c1nc(NCc2ccc3c(c2)OCO3)c2cc(-c3ccc4c(c3)OCCO4)ccc2n1	9.2	48.6	21.2	-10.1	-9.9	5.6
Cc1ccc(S(=O)(=O)N2[C@@H](c3ccccc3F)C(C(=O)O)=CC[C@H]2c2ccc(C(C)C)cc2)cc1	2.4	-9.9	13.1	2.6	4.9	2.7
O=C(CC(c1ccccc1)c1ccccc1)Nc1ccc2c(c1)OCCO2	/	/	22.2	-2.2	52.3*	/
O=C(C[C@H]1C=C[C@@H](NC(=O)CCN2CCCCC2)[C@@H](CO)O1)Nc1ccc(-c2ccccc2)cc1	-1.4	0.3	/	/	/	8.3
Cc1ccc(S(=O)(=O)Nc2cccc3c2O[C@@H](CN(C)C(=O)Nc2ccc(C(F)(F)F)cc2)[C@@H](C)CN([C@H](C)CO)C3=O)cc1	0.1	104.3*	/	/	/	1.9
CC(/C=C1\SC(=S)N(CCC(=O)Nc2cccc(C(=O)O)c2)C1=O)=C\c1ccccc1	1.1	-2.0	32.0	-2.8	-6.6	0.6
N#C[C@H]1[C@@H](c2ccc(C#CC3CCCCC3)cc2)[C@H](CO)N1C(=O)Nc1ccc(F)cc1	0.0	/	/	/	/	9.8
C[C@H]1CCCCO[C@H](CN(C)C(=O)C2CCCCC2)[C@@H](C)CN([C@@H](C)CO)C(=O)c2cc(NC(=O)Nc3ccc(F)cc3)ccc2O1	9.1	84.6*	/	/	/	0.7
COc1ccc(CCn2c(-c3ccco3)nc3nc4ccccc4nc32)cc1	/	-18.1	31.8	-2.4	57.2*	-13.1
COc1ccc(/C=C2/CSC/C(=C/c3ccc(OC)c(OC)c3)C2=O)cc1OC	65.7*	38.4	15.1	90.0*	92.3*	25.7
O=C(Nc1ccc(C(F)(F)F)cc1)Nc1ccc2c(c1)[C@H]1C[C@@H](CC(=O)N3CCc4ccccc4C3)O[C@H](CO)[C@H]1O2	2.9	97.5*	/	/	/	17.3
Cc1nn(C2CCS(=O)(=O)C2)c2nc(C3CC3)cc(C(=O)Nc3cccc(C#N)c3)c12 (stereo not drawn)	11.4	74.7*	1.9	-3.0	-8.1	-21.3
Cc1ccc(-c2nc(C(=O)NCC3CCCO3)cc3c2[nH]c2ccccc23)cc1 (stereo not drawn)	20.0	/	14.9	27.3	53.1*	/
CCOC(=O)N1CCN(c2ccc(S(=O)(=O)N(Cc3ccccc3)Cc3ccccc3)cn2)CC1	/	/	62.3*	23.0	41.9	/
CO[C@H]1CN(C)C(=O)c2ccc(NS(C)(=O)=O)cc2OC[C@@H](C)N(Cc2cncnc2)C[C@H]1C	-0.7	/	/	/	/	-3.6
Cc1cc(NC(=O)NC(=O)c2ccccc2NC(=O)CN(C)C)ccc1Oc1ncc(Br)cn1	58.0*	26.3	-6.0	1.7	15.3	-2.3
Cc1sc2ncnc(N3CCC(C(=O)N(C)CC(=O)Nc4ccccc4Cl)CC3)c2c1C	/	29.6	24.6	12.4	32.3	11.8
CN1CCCCN2[C@@H](CO)[C@H](c3ccc(-c4cccnc4)cc3)[C@@H]2C1	-5.2	-27.4	/	/	/	-1.5
CN1CCN(C(=O)c2ccc(S(=O)(=O)N(C)c3ccccc3)cc2)CC1	-7.0	10.9	-9.8	11.8	-1.2	6.5
O=C(Nc1cccc(Cl)c1)c1ccc2c(c1)SC1=NS(=O)(=O)CCN12	20.8	74.5*	-45.0	13.1	13.3	11.1
Cc1ccccc1NC(=O)COC(=O)c1ccc(S(C)(=O)=O)c([N+](=O)[O-])c1	10.3	?	1.1	6.0	33.2	1.4
SMILES	EWS-Fli inh	PAX8 inh HTS	TROY NFkB inh	EBV LMP1 NFkB	TWEAK Fn14 block	LGR2 inh
Cc1ccc(Nc2nc(CSc3nnnn3C)cs2)cc1	/	-177.9	32.6	-35.1	63.1*	/
COc1ccc(COc2cc(-c3cccc(OC)c3)nc3ccc(NC(=O)c4ccc(C)cc4)cc23)cc1	49.8	80.1*	13.5	-2.9	-41.0	0.1
Fc1ccc(N=C2NN=C(c3cc(F)ccc3F)CS2)cc1	-123.9	-101.2	-114.8	-8.9	-26.3	-59.7
COc1ccc(S(=O)(=O)N2CC[C@@H]3[C@@H](CO)Nc4ccc(-c5cccc(C#N)c5)cc4[C@@H]32)cc1	54.0*	33.4	/	/	/	-11.0
C[C@@H]1CN([C@@H](C)CO)C(=O)c2cccc(NC(=O)Nc3ccc4c(c3)OCO4)c2O[C@@H]1CN(C)S(=O)(=O)c1cn(C)cn1	-9.0	/	/	/	/	-10.6
COc1ccc(-n2c(C)c([N+](=O)[O-])c3ccc(O)c(CN(C)C)c32)cc1	/	/	/	69.8*	79.6*	/
C[C@@H]1CN([C@H](C)CO)C(=O)c2cccc(NC(=O)C3CCOCC3)c2O[C@@H]1CN(C)S(C)(=O)=O	-3.7	-7.4	/	/	/	0.0
CC(CCc1ccccc1)NC(=O)COC(=O)c1ccc([N+](=O)[O-])cc1 (stereo not drawn)	-0.4	-2.9	-18.8	-3.8	21.1	-0.9
Cc1noc(C)c1S(=O)(=O)N(C)C[C@@H]1OCCCC[C@H](C)Oc2ccc(NS(C)(=O)=O)cc2C(=O)N([C@@H](C)CO)C[C@H]1C	-15.4	/	/	/	/	-11.8
C=CC[N+](C)(C)C/C(Cl)=C(\Cl)c1ccccc1	/	/	19.5	49.2*	1.8	0.9
COc1ccccc1C1CC(c2cccs2)=Nc2ccccc2S1 (stereo not drawn)	/	-96.4	-15.4	-30.5	-6.8	/
CCCC(C(=O)NC(C)(C)C)N(C(=O)c1snc(C(N)=O)c1N)c1ccc2c(c1)OCCO2 (stereo not drawn)	31.9	1.7	81.8*	35.4	86.5*	27.3
O=C(CC(O)(c1ccccc1)C(F)(F)C(F)F)c1cccs1 (stereo not drawn)	/	/	-16.2	-8.2	-16.9	9.4
O=C1C(Cl)=C(Nc2ccc3cn[nH]c3c2)C(=O)c2ccccc21	46.3	81.0*	-95.2	11.6	1.2	-28.9
O=C(C1CCN(S(=O)(=O)N2CCCCC2)CC1)N1CCCCC1	/	-11.0	-6.3	55.7*	6.4	-12.4
CC(C)(C)c1cc(/C=C2\NC(=O)NC2=O)cc(C(C)(C)C)c1O	3.3	6.9	3.4	-4.5	6.1	27.6
O=C(CCCN1C(=O)/C(=C/c2cccs2)SC1=S)Nc1cccnc1	-25.9	30.6	10.9	9.7	-13.5	-10.5
CCOc1cc(CNCCc2ccc(S(N)(=O)=O)cc2)ccc1OCc1ccc(Cl)cc1	/	/	29.2	-65.5	86.1*	/
Cc1ccc(NC(=O)c2cnn(-c3ccccc3)c2C)cc1	-4.6	-37.2	0.9	2.2	63.6*	44.7
C[C@H]1CN([C@@H](C)CO)C(=O)c2cc(C#Cc3ccccc3F)cnc2O[C@@H]1CN(C)S(=O)(=O)c1ccccc1F	3.2	/	/	/	/	14.0
COC(=O)C1=C(C)N(Cc2cccc(C(F)(F)F)c2)C(=NCc2ccc(C(F)(F)F)cc2)NC1c1ccc(F)cc1 (stereo not drawn)	48.3	36.1	/	/	/	5.7
